The list is not random: actives were taken first. Their share in the collection is about 21%.
DT40 TDP1 no CPT: qHTS for Inhibitors of human tyrosyl-DNA phosphodiesterase 1 (TDP1): qHTS in cells in absence of CPT; DT40 Tdp1-/- hTDP1 cells, no CPT, ATP luminescence, 48 h; 420,000 tested, 15% active; Potency, µM (doses to about 46.2 µM), hits mostly inhibitors; note: nearly all actives have a fitted effect of over 55% in size
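Growth of hTDP1-complemented DT40 Tdp1-knockout cells is measured by ATP luminescence after at least 48 hr compound exposure at 37 °C, with DMSO substituting for the 20 nM CPT used in the parallel screen.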
DT40 TDP1 CPT: growth inhibition of DT40 Tdp1-/-;hTDP1 cells with camptothecin (screen for TDP1 inhibitors) | Potency, µM (titrated, usually from 46.2 µM), usual class: inhibitors | 420,000 tested, 12% active | AID 686979 | chicken DT40 Tdp1-/-;hTDP1 cells + 20 nM CPT, ATP luminescence, 48 h; note: nearly all actives have a fitted effect of over 55% in size
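Cell growth measured by CellTiter-Glo luminescence after a minimum 48 h, 37 C compound exposure with 20 nM CPT in Tdp1-knockout DT40 cells stably expressing hTDP1, seeded 400/well; qHTS titration format.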
IL-1B inflam inh: inhibitors of inflammasome signaling (IL-1 beta secretion); AID 743279; activity change, % at 57.5 µM; 360,000 tested, 4.7% active; THP-1 LPS/ATP IL-1B secretion, AlphaLISA, 16 h; hits give low values; in the data active = activity change below about -50%; inconclusive = mostly about -30% to -49%
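THP-1 cells pretreated 1 hr with compounds (up to 57.5 uM final), then stimulated with LPS (250 ng/mL final) plus ATP (1.25 mM final); secreted IL-1B measured by AlphaLISA after 16 hr, decreased signal indicating inhibition.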
ClpP mod: qHTS Assay for Activators of ClpP; ATP-dependent Clp protease proteolytic subunit (Bacillus subtilis (strain 168)), P80244; purified B. subtilis ClpP, FRET peptide cleavage, 20 min; Potency, µM (titrated, usually from 57.5 µM); 340,000 tested, 1.9% active; active = well fitted falling curve with a large enough effect; inconclusive = small, poorly fitted or top-dose-only effect; inactive = no such curve, though single readings can be large or run the other way; note: the source files actives as falling curves though it sought activators and does not explain the sign; nearly all actives have a fitted effect of over 65% in size
Target sequence (P80244 whole entry, looked up): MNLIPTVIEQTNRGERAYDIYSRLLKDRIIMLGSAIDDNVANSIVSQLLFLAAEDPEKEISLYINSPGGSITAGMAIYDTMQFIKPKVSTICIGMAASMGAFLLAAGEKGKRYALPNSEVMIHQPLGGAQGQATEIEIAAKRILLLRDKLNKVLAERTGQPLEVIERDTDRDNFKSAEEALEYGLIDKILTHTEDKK
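Purified B. subtilis ClpP, 10 microg/mL final in Tris/HCl pH8 with KCl, BSA, glycerol and Tween-20, cleaved an Abz/nitrotyrosine-quenched decapeptide. Fluorescence (ex 320, em 430) was read at 0 and 20 min at room temperature. Delta was normalized to 5.8 microM ADEP and DMSO/no-enzyme controls.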
DRD3 antagonist: D3 dopamine receptor (human) antagonism | D3R cells, DiscoveRx beta-arrestin luminescence, antagonist mode; hits give low values | max response, negative = inhibition, % | P35462 | 360,000 tested, 2.5% active; in the data active = max response below about -50%; inconclusive = no clear call, values can overlap the other calls
Target sequence (P35462 whole entry, looked up): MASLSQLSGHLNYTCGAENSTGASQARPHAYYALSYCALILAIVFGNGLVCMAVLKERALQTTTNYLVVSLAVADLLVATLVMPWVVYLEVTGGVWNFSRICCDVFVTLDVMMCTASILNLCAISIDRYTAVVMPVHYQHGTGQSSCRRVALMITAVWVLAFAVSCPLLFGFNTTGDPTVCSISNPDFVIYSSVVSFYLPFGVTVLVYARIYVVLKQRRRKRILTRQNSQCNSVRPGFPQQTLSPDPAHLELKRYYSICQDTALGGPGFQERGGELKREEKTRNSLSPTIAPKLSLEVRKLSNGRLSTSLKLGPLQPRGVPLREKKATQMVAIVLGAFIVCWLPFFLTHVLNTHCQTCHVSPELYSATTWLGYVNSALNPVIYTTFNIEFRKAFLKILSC
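Cells expressing the human receptor were seeded at 1500 cells/well, incubated overnight at 37 degrees C in 5% CO2, then exposed to library compounds with dopamine controls for 90 minutes at 37 degrees C before luminescent detection.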
DRD3 agonist: agonists of human D3 dopamine receptor | D3R DiscoveRx beta-arrestin cells, luminescence, 90 min | max activation, % | 410,000 tested, 0.58% active | AID 652048; in the data active = max activation above about 30%
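Cells at 1500/well, incubated overnight, then treated with pinned compounds (dopamine as control) for 90 min at 37 degrees C. DiscoveRx reagent added for 30 - 60 minutes at room temperature; luminescence read.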
Each line names hits and unclear results; the compound was inactive in the other large screens. Unless noted, calls come from the whole dose curve; as a rule, active = well fitted inhibition curve with a large enough effect; inconclusive = small, poorly fitted or top-dose-only effect; inactive = flat fitted curve, though single readings scatter.

COc1cccc(NC(=O)C2(C)CCN2C(=O)Cc2ccc(C(C)C)cc2)c1 (configuration not stated)	DT40 TDP1 no CPT inconclusive, DT40 TDP1 CPT 18.4µM
Oc1ccc(NCc2ccccc2OCc2ccccc2Cl)cc1	DT40 TDP1 no CPT 5.2µM, DT40 TDP1 CPT 15µM (no result: IL-1B inflam inh, DRD3 antagonist)
O=C(OCc1cn([C@H]2CN(C(=O)C3CCCCC3)[C@@H](c3ccc(Cl)cc3)C[C@@H]2O)nn1)c1ccccc1	DT40 TDP1 no CPT 21µM, DT40 TDP1 CPT inconclusive
O=C(Nc1nc(-c2ccc(Oc3ccccc3)cc2)cs1)C1=COCCO1	DT40 TDP1 no CPT 12µM, DT40 TDP1 CPT inconclusive, ClpP mod inconclusive
COc1ccc(F)cc1S(=O)(=O)NCCc1csc(-c2ccc(Cl)cc2)n1	DT40 TDP1 no CPT inconclusive, DT40 TDP1 CPT inconclusive (no result: IL-1B inflam inh, DRD3 antagonist)
COc1ccc(CNC(=O)CCC2N=C3c4ccccc4N=C(SCc4ccc(F)cc4)N3C2=O)cc1 (configuration not stated)	DT40 TDP1 no CPT 23µM, DT40 TDP1 CPT inconclusive (no result: IL-1B inflam inh, DRD3 antagonist)
Cc1ccc2cc(C(c3nnnn3C(C)(C)C)N3CCCCCC3)c(=O)[nH]c2c1 (configuration not stated)	none
CN(C(=O)COC(=O)Cc1c(F)cccc1Cl)c1c(N)n(Cc2ccccc2)c(=O)[nH]c1=O	DT40 TDP1 CPT inconclusive
CC1CCN(CC2CCN(C(=O)NCc3ccc(F)cc3)CC2)CC1	none (no result: IL-1B inflam inh, DRD3 antagonist)
CC(C)C(N)c1csc(Nc2ccc(C(=O)N(C)Cc3ccccc3)cn2)n1 (configuration not stated)	DT40 TDP1 no CPT inconclusive, DT40 TDP1 CPT inconclusive
CCCCN(CC)C(=O)CSc1nc2n[nH]c(C)c2c(=N)n1-c1cccc(Cl)c1	DT40 TDP1 no CPT 10.3µM, DT40 TDP1 CPT 11.6µM, ClpP mod inconclusive (no result: IL-1B inflam inh, DRD3 antagonist)
COc1ccc(N(CC(=O)Nc2ccc(C)cn2)S(=O)(=O)c2c(C)nn(C)c2C)cc1	DT40 TDP1 CPT inconclusive
CCOc1cc(S(=O)(=O)NCc2ccccc2)c(OCC)cc1-n1cnnn1	ClpP mod 32µM
Cc1cc(C)nc(SCC(=O)N/N=C\C(Br)=C\c2ccccc2)n1	DT40 TDP1 no CPT 15µM, DT40 TDP1 CPT 6.5µM (no result: ClpP mod)
Cc1ccccc1OCC(=O)NCC(=O)OCC(=O)c1ccc(Br)cc1	none (no result: IL-1B inflam inh, DRD3 antagonist, DRD3 agonist)
CNCc1cc(C)n(-c2cc(S(=O)(=O)N3CCOCC3)ccc2N2CCCC2)c1C	DT40 TDP1 no CPT inconclusive, DT40 TDP1 CPT inconclusive
Cc1ccc(NS(=O)(=O)c2ccc3c(c2)CCN3C(=O)C2CC2)c(C)c1	DT40 TDP1 no CPT 20.6µM, DT40 TDP1 CPT inconclusive (no result: IL-1B inflam inh, DRD3 antagonist)
CCOc1ccc(CCNC(=O)COC(=O)C2CC2)cc1OCC	none
COc1cc([N+](=O)[O-])cc(/C=N/NC(=O)c2cncc(Br)c2)c1O	DT40 TDP1 no CPT 18µM, DT40 TDP1 CPT 4.6µM, DRD3 antagonist inconclusive
COc1ccc(C(=O)N/N=C(\C)CC(=O)NC2CCCCC2)c(OC)c1	none
CN1CCc2c(sc3c2c(=O)n(-c2cccc(Cl)c2)c2nncn32)C1	DT40 TDP1 CPT inconclusive, ClpP mod inconclusive
O=C(N/N=C/c1cccc([N+](=O)[O-])c1)c1ccc(Br)cc1	none (no result: ClpP mod)
COc1ccc(CNC(=O)OC23CN(C(=O)OC(C)C)N(C(=O)OC(C)C)CC2(O)CN(S(=O)(=O)c2ccc(C)cc2)C3)cc1OC (configuration not stated)	DT40 TDP1 no CPT inconclusive, DT40 TDP1 CPT inconclusive
O=[N+]([O-])c1ccc(OCCCCN2CCc3ccccc3C2)cc1	DT40 TDP1 no CPT inconclusive, IL-1B inflam inh inconclusive, DRD3 antagonist -102 (no result: ClpP mod)
N[C@H](C(=O)O)C1[C@H](C(=O)O)[C@H]1C(=O)O (some centres not stated)	none (no result: IL-1B inflam inh, ClpP mod, DRD3 antagonist, DRD3 agonist)
O=[N+]([O-])c1ccc(S(=O)(=O)c2cccc(C(F)(F)F)c2)nc1	DT40 TDP1 no CPT 0.65µM, DT40 TDP1 CPT 2.6µM, IL-1B inflam inh -102, DRD3 antagonist -126 (no result: ClpP mod)

Source: PubChem BioAssay (National Center for Advancing Translational Sciences (NCATS))
